In PubChem BioAssay AID1159580 (chemical genetic matrix, 2015):
Values joined by “and” are separate entries in the source; they are usually repeats but may differ in a detail not shown here. Equal values may be shown once. Screen size: about 5,500 compounds; about 2,000 (36%) were called active. Another 18% or so got no clear call; they are omitted. No stated cut-off is given here; in the data, active means normalized growth mostly below about 0.91 (no sharp cut-off); inconclusive means no clear call, values can overlap the other calls; inactive means mostly above about 0.92. Some of the results follow.

Assay: chemical genetic growth profiling, strain panel (AID 1159580);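 further: tested at 20 µM; growth read once vehicle control cultures reached saturation at 30 °C; 1 = growth at the plate median or of vehicle wells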
Conditions: S. cerevisiae deletion strains, growth OD

Measured: normalized growth

CN(C)CCCN1c2ccccc2CCc2ccccc21
inactive: locus YAL013W, strain DEP1, stronger effect = lower value 1.01 and 0.974 | locus YAL021C, strain ccr4, stronger effect = lower value 0.965 | locus YAL026C, strain drs2, stronger effect = lower value 1 | locus YAL030W, strain snc1, stronger effect = lower value 1 | locus YAL040C, strain CLN3, stronger effect = lower value 1.05 | locus YBL061C, strain skt5, stronger effect = lower value 1 | locus YBR009C, strain hhf1, stronger effect = lower value 0.995 | locus YBR021W, strain FUR4, stronger effect = lower value 0.997 | locus YBR023C, strain chs3, stronger effect = lower value 1 | locus YBR171W, strain sec66, stronger effect = lower value 1.01 | locus YBR229C, strain ROT2, stronger effect = lower value 1 | locus YBR231C, strain swc5, stronger effect = lower value 1 | locus YBR279W, strain paf1, stronger effect = lower value 1 | locus YCL011C, strain gbp2, stronger effect = lower value 1.01 | locus YCL016C, strain dcc1, stronger effect = lower value 0.994 | locus YCL029C, strain bik1, stronger effect = lower value 1 | locus YCL061C, strain MRC1 (second series), stronger effect = lower value 1 | locus YCL061C, strain MRC1, stronger effect = lower value 0.997 | locus YCL069W, strain vba3, stronger effect = lower value 1 | locus YCR088W, strain abp1, stronger effect = lower value 1.01 | locus YDL005C, strain med2, stronger effect = lower value 1.01 | locus YDL035C, strain GPR1, stronger effect = lower value 1.03 | locus YDL040C, strain nat1, stronger effect = lower value 1 | locus YDL074C, strain BRE1, stronger effect = lower value 1.02 | locus YDL101C, strain DUN1, stronger effect = lower value 1.03 | locus YDL134C, strain PPH21, stronger effect = lower value 1.03 | locus YDL185W, strain tfp1, stronger effect = lower value 0.993 | locus YDL192W, strain arf1, stronger effect = lower value 0.992 | locus YDR001C, strain nth1, stronger effect = lower value 1.01 | locus YDR069C, strain doa4, stronger effect = lower value 0.994 | locus YDR101C, strain arx1, stronger effect = lower value 0.998 | locus YDR137W, strain rgp1, stronger effect = lower value 1.1 | locus YDR150W, strain NUM1, stronger effect = lower value 1.01 | locus YDR159W, strain sac3, stronger effect = lower value 1 | locus YDR162C, strain NBP2, stronger effect = lower value 1.01 | locus YDR195W, strain ref2 1.02 | locus YDR297W, strain sur2, stronger effect = lower value 0.996 | locus YDR318W, strain mcm21, stronger effect = lower value 0.994 | locus YDR334W, strain swr1, stronger effect = lower value 1.01 | locus YDR335W, strain msn5, stronger effect = lower value 1.01 | locus YDR363W, strain ESC2, stronger effect = lower value 0.964 | locus YDR388W, stronger effect = lower value 0.995 | locus YDR392W, strain spt3, stronger effect = lower value 1.01 | locus YDR502C, strain sam2, stronger effect = lower value 0.993 | locus YEL003W, strain gim4, stronger effect = lower value 1 | locus YEL037C, strain rad23, stronger effect = lower value 1 | locus YEL061C, strain CIN8 (second series), stronger effect = lower value 1.03 | locus YEL061C, strain CIN8, stronger effect = lower value 1.01 | locus YER002W, strain NOP16, stronger effect = lower value 1.01 | locus YER015W, strain faa2, stronger effect = lower value 0.993 | locus YER016W, strain bim1, stronger effect = lower value 1.01 | locus YER110C, stronger effect = lower value 0.988 | locus YER111C, strain swi4, stronger effect = lower value 0.99 | locus YER155C, strain BEM2 (second series), stronger effect = lower value 0.975 | locus YER155C, strain BEM2, stronger effect = lower value 1 | locus YER167W, strain BCK2, stronger effect = lower value 1.01 | locus YFR010W, strain ubp6, stronger effect = lower value 1.01 | locus YGL078C, strain dbp3, stronger effect = lower value 0.972 | locus YGL086W, strain mad1, stronger effect = lower value 1.01 | locus YGL167C, strain pmr1, stronger effect = lower value 1.01 | locus YGL173C, strain kem1, stronger effect = lower value 0.991 | locus YGL227W, strain vid30, stronger effect = lower value 1 | locus YGL240W, strain doc1, stronger effect = lower value 1 | locus YGL248W, strain PDE1, stronger effect = lower value 1.01 | locus YGL253W, strain hxk2, stronger effect = lower value 1.02 | locus YGR078C, strain PAC10, stronger effect = lower value 1 and 0.981 | locus YGR135W, strain pre9, stronger effect = lower value 0.958 | locus YGR229C, strain SMI1, stronger effect = lower value 1 and 0.978 | locus YGR252W, strain gcn5, stronger effect = lower value 0.942 | locus YHR013C, strain ard1, stronger effect = lower value 0.947 | locus YHR027C, strain rpn1, stronger effect = lower value 1.01 | locus YHR030C, strain SLT2, stronger effect = lower value 1 and 0.993 | locus YHR079C, strain IRE1 (second series), stronger effect = lower value 0.989 | locus YHR079C, strain IRE1, stronger effect = lower value 1.01 | locus YHR094C, strain hxt1, stronger effect = lower value 0.978 | locus YHR129C, strain ARP1, stronger effect = lower value 1.01 | locus YHR142W, strain chs7, stronger effect = lower value 1.02 | locus YHR200W, strain rpn10, stronger effect = lower value 1 | locus YIL066C, strain RNR3, stronger effect = lower value 1.01 | locus YIL073C, strain SPO22, stronger effect = lower value 1 | locus YIL125W, strain kgd1, stronger effect = lower value 0.995 | locus YIR030C, strain dcg1, stronger effect = lower value 0.984 | locus YJL092W, strain hpr5, stronger effect = lower value 1.01 | locus YJL095W, strain BCK1 (second series), stronger effect = lower value 0.996 | locus YJL095W, strain BCK1, stronger effect = lower value 0.997 and 0.998 | locus YJL115W, strain asf1, stronger effect = lower value 1.01 | locus YJL129C, strain trk1, stronger effect = lower value 0.995 | locus YJL134W, strain LCB3, stronger effect = lower value 1.01 | locus YJL154C, strain vps35, stronger effect = lower value 1.02 | locus YJL164C, strain tpk1, stronger effect = lower value 1 | locus YJL166W, strain qcr8, stronger effect = lower value 1.02 | locus YJL168C, strain set2, stronger effect = lower value 0.984 | locus YJL187C, strain SWE1 (second series), stronger effect = lower value 1.01 | locus YJR043C, strain POL32, stronger effect = lower value 1.03 | locus YJR066W, strain TOR1, stronger effect = lower value 0.923
